In PubChem BioAssay (Tox21):
Calls of active or inactive are those of the source. The call rests on the fitted dose curve; in most records, active means well fitted activation curve with a large enough effect in the repeat runs; inconclusive means weak or mixed curves; inactive means flat fitted curve, though single readings scatter.

assay: A CellTox Green Cytotoxicity Assay to monitor cytotoxicity in HEK293 cells - 0 hour (AID 1224869); conditions: CellTox Green fluorescence; series mostly up to 76.8 µM; cytotoxicity: at the top concentration; further: nearly all actives have a fitted effect of over 50% in size
Text: National Center for Advancing Translational Sciences [NCATS]
NIH Chemical Genomics Center [NCGC]
U.S. Environmental Protection Agency [EPA]
National Institutes of Environmental Health Sciences [NIEHS]
National Toxicology Program [NTP]
Cell-based models are critical for drug discovery. Determining the natural cytotoxic effects resulting from test compounds is an essential research activity. A CellTox Green Cytotoxicity Assay to monitor cytotoxicity in real time of continues cell culture during 40 hours of the compound treatment was used to screen Tox21 10K library compounds in Hek293 cells. CellTox Green Cytotoxicity Assay is a nonlytic, homogeneous, biofluorescent method to measure cytotoxicity in cell culture after experimental manipulation. The assay system uses a proprietary asymmetric cyanine dye that is excluded from viable cells but preferentially stains the dead cell's DNA. […] Viable cells produce no appreciable increases in fluorescence. Therefore, the fluorescence signal produced by the binding interaction with dead cell DNA is proportional to cytotoxicity.
The mixture of Hek293 cell suspension and reagents were dispensed at 600cells/6 ul/well in 1536-well tissue culture treated black solid bottom plates using a Multidrop dispenser. After the assay plates were incubated at a 37 C/5% CO2 incubator for 5 hours, 23 nL of compounds dissolved in DMSO, positive and negative controls was transferred to the assay plate by a pintool work station. The plates were incubated at 37 C for 40 hours. The fluorescence intensity were measured at 0h, 8h, 16h, 24h, 32h and 40h time points using ViewLux plate reader during compound treatment.
On the % scale 0 is the no-effect control and ±100 the full control effect.

Question: With `CC(=O)OCC(=O)[C@@]1(O)[C@H](OC(C)=O)C[C@H]2[C@@H]3CCC4=CC(=O)C=C[C@]4(C)[C@@]3(F)[C@@H](O)C[C@@]21C` as the compound, how does the “cytotoxicity” value read?
Answer: 0.133% [at 35.3 µM] (inactive)

Question: With `CC(=O)Nc1ncc([N+](=O)[O-])s1` as the compound, how does the “cytotoxicity” value read?
Answer: 3.35% [at 35.3 µM] (inactive)

Question: With `CNC(=O)NC` as the compound, how does the “cytotoxicity” value read?
Answer: -7.66% (inactive)

Question: With `NCCc1ccn[nH]1` as the compound, how does the “cytotoxicity” value read?
Answer: -0.498% [at 35.3 µM] (inactive)

Question: With `C[N+](C)(C)CC(O)CCl` (stereo not given) as the compound, how does the “cytotoxicity” value read?
Answer: 0.669% (inactive)

Question: With `C=C(C)C(=O)OC` as the compound, how does the “cytotoxicity” value read?
Answer: 0.7% (inactive)

Question: For `NC(=O)C1(N2CCCCC2)CCN(CCCC(=O)c2ccc(F)cc2)CC1`, which “cytotoxicity” value is on record?
Answer: -1.02% [at 35.3 µM] (inactive)

Question: Which “cytotoxicity” value does the source give for `C=CCOc1cc(Cl)ccc1C(=O)NCCN(CC)CC` here?
Answer: 2.92% [at 35.3 µM] (inactive)

Question: Which “cytotoxicity” value does the source give for `CC1(N)CCC(C(C)(C)N)CC1` (stereo not given) here?
Answer: 3.86% (inactive)

Question: With `O=S(=O)(O)c1cc(O)ccc1O` as the compound, how does the “cytotoxicity” value read?
Answer: 0.604% (inactive)

Question: Which “cytotoxicity” value does the source give for `CCCCCCCCCCCCC1CO1` (stereo not given) here?
Answer: -2.66% (inactive)

Question: Which cytotoxicity does the source give for `O=c1[nH]c(=O)c2[nH]c(=O)[nH]c2[nH]1` here?
Answer: -14.8% [at 6.97 µM] (inactive)

Question: For `CCCCCCCCCCC`, which “cytotoxicity” value is on record?
Answer: 0.578% (inactive)

Question: With `O=C1OC(=O)c2ccccc21` as the compound, how does the “cytotoxicity” value read?
Answer: -2.28% (inactive)

Question: With `COc1cc(C=O)ccc1OC(=O)C(C)C` as the compound, how does the “cytotoxicity” value read?
Answer: 3.68% (inactive)

Question: Which “cytotoxicity” value does the source give for `CC(=O)OC[C@H]1O[C@@H](OC(C)=O)[C@H](OC(C)=O)[C@@H]1OC(C)=O` here?
Answer: -1.26% [at 35.3 µM] (inactive)

Question: For `CC(CC(=O)O)CC(C)(C)C` (stereo not given), which “cytotoxicity” value is on record?
Answer: 0.0049% (inactive)

Question: With `CCCCCN(CCCOC)C(=O)C(CCC(=O)O)NC(=O)c1ccc(Cl)c(Cl)c1` (stereo not given) as the compound, how does the “cytotoxicity” value read?
Answer: -3.89% [at 35.3 µM] (inactive)

Question: Which “cytotoxicity” value does the source give for `CO[Si](CCCCl)(OC)OC` here?
Answer: 0.552% (inactive)

Question: For `Cc1nc(C)nc(N2C[C@@H](C)N(c3ccnc([C@@H](C)O)n3)[C@@H](C)C2)n1`, which “cytotoxicity” value is on record?
Answer: 0.382% [at 35.3 µM] (inactive)

Question: For `CC(C)CCCCCCOC(=O)C1CCCCC1C(=O)OCCCCCCC(C)C` (stereo not given), which “cytotoxicity” value is on record?
Answer: 1.42% (inactive)

Question: Which “cytotoxicity” value does the source give for `Cc1ccccc1N1CCN(CCc2nnc3n2CCCC3)CC1` here?
Answer: -1.27% [at 35.3 µM] (inactive)

Question: Which “cytotoxicity” value does the source give for `CCCO` here?
Answer: 2.11% (inactive)

Question: With `CCOC(=O)C(C)(C)C` as the compound, how does the “cytotoxicity” value read?
Answer: 8.92% (inactive)

Question: Which “cytotoxicity” value does the source give for `CO/N=C(/C(=O)N[C@@H]1C(=O)N2C(C(=O)O)=C(Cn3nnc(C)n3)CS[C@H]12)c1csc(N)n1` here?
Answer: -2.52% [at 35.3 µM] (inactive)

Question: With `CCC(C)(CCC(C)C)C(=O)[O-].CCC(C)(CCC(C)C)C(=O)[O-].[Zn+2]` (stereo not given) as the compound, how does the “cytotoxicity” value read?
Answer: 5.2% (inactive)

Question: Which “cytotoxicity” value does the source give for `CCCCC(CC)C(=O)OC(C)C` (stereo not given) here?
Answer: 1.96% (inactive)

Question: Which “cytotoxicity” value does the source give for `CCOC(=O)C(=O)c1csc(NC=O)n1` here?
Answer: 3.21% [at 35.3 µM] (inactive)

Question: With `CC(C)(C)c1ccc(C=O)cc1` as the compound, how does the “cytotoxicity” value read?
Answer: -4.98% (inactive)

Question: With `Cc1ccccc1C` as the compound, how does the “cytotoxicity” value read?
Answer: -0.392% (inactive)

Question: Which “cytotoxicity” value does the source give for `CCNC(=O)/C=C/c1cccc(Br)c1` here?
Answer: 3.86% [at 35.3 µM] (inactive)

Question: For `COc1ccc(NS(=O)(=O)c2ccc(N)cc2)nn1`, which “cytotoxicity” value is on record?
Answer: 5.38% [at 35.3 µM] (inactive)

Question: For `CCCC(C)CC` (stereo not given), which “cytotoxicity” value is on record?
Answer: -1.69% (inactive)

Question: With `OC[C@@H](O)[C@H](O)[C@@H](O)[C@@H](O)CO` as the compound, how does the “cytotoxicity” value read?
Answer: -7.57% (inactive)

Question: For `O=CN1CCOCC1`, which “cytotoxicity” value is on record?
Answer: -0.166% (inactive)

Question: With `CCCCCCCCCCCCCC(=O)OC` as the compound, how does the “cytotoxicity” value read?
Answer: -8.28% (inactive)

Question: For `NC(=O)NC(=O)Cc1ccccc1`, which “cytotoxicity” value is on record?
Answer: -0.832% [at 35.3 µM] (inactive)

Question: For `Nc1ccc(C(=O)OCC(O)CO)cc1` (stereo not given), which “cytotoxicity” value is on record?
Answer: -2.39% [at 35.3 µM] (inactive)

Question: With `O=C(O)c1c(Cl)ccc(Cl)c1Cl` as the compound, how does the “cytotoxicity” value read?
Answer: 0.726% (inactive)

Question: With `CC(=O)N(CC(O)CO)c1c(I)c(C(=O)NCC(O)CO)c(I)c(C(=O)NCC(O)CO)c1I` (stereo not given) as the compound, how does the “cytotoxicity” value read?
Answer: -7.5% [at 35.3 µM] (inactive)
